This is one part of the list. Inconclusive results are not listed. Values without a mark were called inactive. Calls of active or inactive are those of the source. The call rests on the fitted dose curve; in most records, active means well fitted inhibition curve with a large enough effect; inconclusive means small, poorly fitted or top-dose-only effect; inactive means no such curve, though single readings can be large or run the other way.
On the % scale 0 is the no-effect control and ±100 the full control effect; potency means the concentration at half of the fitted maximal effect.

Sequence of ATPase family AAA domain-containing protein 5 (Homo sapiens) (Q96QE3 whole entry, looked up, the tested form may be a part): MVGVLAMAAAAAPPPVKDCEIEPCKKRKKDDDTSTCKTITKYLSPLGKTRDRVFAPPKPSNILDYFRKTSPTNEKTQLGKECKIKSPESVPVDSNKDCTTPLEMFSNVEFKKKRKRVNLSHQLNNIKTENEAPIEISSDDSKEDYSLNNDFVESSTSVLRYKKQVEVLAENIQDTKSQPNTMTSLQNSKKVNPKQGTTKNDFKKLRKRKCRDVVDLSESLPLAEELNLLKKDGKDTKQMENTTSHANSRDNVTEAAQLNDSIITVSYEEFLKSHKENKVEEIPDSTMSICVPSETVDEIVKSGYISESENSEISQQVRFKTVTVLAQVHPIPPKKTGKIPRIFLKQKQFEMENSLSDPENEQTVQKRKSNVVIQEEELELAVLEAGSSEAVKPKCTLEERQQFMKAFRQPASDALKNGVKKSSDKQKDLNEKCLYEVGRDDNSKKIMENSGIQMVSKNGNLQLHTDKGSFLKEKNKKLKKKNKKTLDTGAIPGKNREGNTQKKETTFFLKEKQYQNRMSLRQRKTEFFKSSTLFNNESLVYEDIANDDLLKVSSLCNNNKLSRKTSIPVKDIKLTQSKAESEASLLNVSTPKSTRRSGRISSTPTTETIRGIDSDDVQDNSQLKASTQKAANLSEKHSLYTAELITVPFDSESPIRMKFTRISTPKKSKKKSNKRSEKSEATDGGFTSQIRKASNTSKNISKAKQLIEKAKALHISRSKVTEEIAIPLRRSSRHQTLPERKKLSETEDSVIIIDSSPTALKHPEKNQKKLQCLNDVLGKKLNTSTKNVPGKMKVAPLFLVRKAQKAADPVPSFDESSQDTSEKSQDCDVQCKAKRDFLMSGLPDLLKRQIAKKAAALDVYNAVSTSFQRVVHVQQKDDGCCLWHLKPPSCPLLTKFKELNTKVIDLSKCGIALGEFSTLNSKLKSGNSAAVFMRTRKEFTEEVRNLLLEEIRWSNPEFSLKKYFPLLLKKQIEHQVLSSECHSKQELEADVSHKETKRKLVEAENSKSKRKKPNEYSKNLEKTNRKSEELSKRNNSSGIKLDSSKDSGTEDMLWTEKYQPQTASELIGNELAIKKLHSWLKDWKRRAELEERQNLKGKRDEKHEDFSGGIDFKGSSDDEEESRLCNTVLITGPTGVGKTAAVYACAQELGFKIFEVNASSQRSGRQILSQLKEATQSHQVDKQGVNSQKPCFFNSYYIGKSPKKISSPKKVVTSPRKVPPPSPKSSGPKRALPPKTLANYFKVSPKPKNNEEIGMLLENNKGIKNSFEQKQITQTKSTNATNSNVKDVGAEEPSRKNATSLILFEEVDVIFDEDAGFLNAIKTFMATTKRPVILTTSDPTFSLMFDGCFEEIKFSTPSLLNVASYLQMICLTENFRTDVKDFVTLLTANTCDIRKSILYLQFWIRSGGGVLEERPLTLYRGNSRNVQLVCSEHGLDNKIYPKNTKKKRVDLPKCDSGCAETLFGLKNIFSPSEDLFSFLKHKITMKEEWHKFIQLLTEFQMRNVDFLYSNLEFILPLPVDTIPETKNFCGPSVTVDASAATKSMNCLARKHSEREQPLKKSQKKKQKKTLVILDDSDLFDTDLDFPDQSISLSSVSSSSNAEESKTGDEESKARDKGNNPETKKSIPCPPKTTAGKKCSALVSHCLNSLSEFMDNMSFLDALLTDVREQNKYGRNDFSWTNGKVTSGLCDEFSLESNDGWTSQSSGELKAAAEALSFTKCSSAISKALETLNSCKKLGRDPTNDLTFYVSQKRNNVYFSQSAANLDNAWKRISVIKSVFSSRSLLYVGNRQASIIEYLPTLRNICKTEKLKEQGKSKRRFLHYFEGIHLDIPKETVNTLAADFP

The target in this experiment is ATPase family AAA domain-containing protein 5 (Homo sapiens) (UniProt Q96QE3). Description: HTS assay for small molecules that inhibit ELG1-dependent DNA repair in human embryonic kidney (HEK293T) cells expressing luciferase-tagged ELG1: Hit Confirmation (AID 624248). Further: nearly all actives have a fitted effect of over 55% in size. To be noted: HEK293T ELG1-luciferase levels, luminescence, cells co-treated with 5-fluorouridine; series mostly up to 46.1 µM; activity change, negative = inhibition: at the top concentration. From the text:
Cancer cells divide rapidly compared to normal cells in the body. During cell division, cancer cells need to duplicate their genome by DNA replication. The failure of genome duplication leads to cancer cells' death. Therefore, inhibitors of DNA replication could specifically kill cancer cells. Based on this concept, many chemotherapeutic agents were developed and have been used to treat cancer patients. However, there are a limited number of agents available in the clinical setting, and some of those that do exist have low efficacy and severe side effects. Therefore, if we can find the compounds that effectively block DNA replication either by directly damaging DNA or by inhibiting other cellular mechanisms, the options for cancer treatment will be broadened. With this in mind, we developed a quantitative high-throughput ELG1-luciferase reporter gene assay. Small molecules that specifically block ELG1 function in response to DNA damage can be identified by monitoring the suppression of luciferase activity. Since ELG1 defines a pathway for repairing DNA damage, agents blocking ELG1 function can be used to sensitize cancer cells to chemotherapeutic agents whose mechanism of action involves the induction of DNA damage.
NIH Molecular Libraries Probe Production Network [MLPCN]
NIH Chemical Genomics Center [NCGC]
Assay Provider: Kyungjae Myung, NHGRI, NIH
For genotoxicity screening, 2,000 cells in 4 uL/well were dispensed into white, solid-bottom 1536-well plates using a solenoid-based dispenser. Following transfer of 1 uL 5-Fluorouridine and 23 nL compound or DMSO vehicle by a pin tool, the plates were incubated 16 hr at 37 °C and 5% CO2. 5 ul ONE-Glo (Promega) was then added to each plate and following a 30 min incubation at room temperature, luciferase activity was quantified on a ViewLux CCD-based plate reader.
Turning to `OCCCNc1nccc(-c2cc(Nc3cccc(Cl)c3)ncn2)n1`, the Potency was 0.792 µM (active).
Still for that read-out and setting: the same measure for `CCOC(=O)c1cccc(NC(=O)C2CCN(c3ncnc4c3nc3n4CCCCC3)CC2)c1`: 3.97 µM (active); for `CS(=O)(=O)c1ccc2nc(NC(=O)C3CCCCC3)sc2c1`: 6.28 µM (active).
For the compound `COc1ccc(NC(C)=O)cc1NC(=O)CN1CCN(C2c3ccccc3-c3ccccc32)CC1`, the Potency was 2.81 µM (active).
Consider `CC(=O)c1c(C)n(-c2ccc(C)cc2)c2ccc(O)cc12`, for which the “activity change, negative = inhibition” value is -2.68%.
Regarding `Cc1ccccc1NC(=O)CSc1nc2ccc(Nc3nc(N4CCOCC4)nc(N4CCOCC4)n3)cc2s1`, the Potency was 3.15 µM (active).
Regarding `NC(=O)c1sc2nc3c(c(-c4ccccc4)c2c1N)CCC3`, the Potency is 1.77 µM (active).
On to `COc1ccc(-c2nn(-c3ccccc3)cc2/C=C\C(=O)N2CCOCC2)cc1[N+](=O)[O-]`, for which the Potency is 1.41 µM (active).
As to `COc1ccc(CSc2nc(N3CCOCC3)c3c(c2C#N)CC(C)(C)OC3)cc1`, the Potency is 0.889 µM (active).
`CN(C)c1ccnc2sc3c(=O)n(Cc4ccccc4)cnc3c12`: the Potency was 4.45 µM (active).
For the compound `Cc1cc2oc(=O)cc(CN3CCN(S(=O)(=O)c4cccs4)CC3)c2cc1C(C)C`, the Potency was 3.53 µM (active).
On the same count and under the same terms, the same measure for `CN(CC1CCCO1)S(=O)(=O)c1ccc(C(=O)Nc2ccc(F)cc2)cc1` (stereo unspecified): 9.96 µM (active); for `Nc1nnc(SCC(=O)Nc2ccc3nc(SCC(=O)Nc4ccccc4)sc3c2)s1`: 0.888 µM (active).
In the case of `COc1ccc(NC(=O)c2sc3nc(C)nc(N4CCN(c5ccccn5)CC4)c3c2C)c(OC)c1`, the Potency was 3.97 µM (active).
Take `Cc1ccc(C)c(S(=O)(=O)N2CCN(c3ncnc4sccc34)CC2)c1`: the Potency is 4.99 µM (active).
Turning to `Cc1ccc(Nc2nc(N3CCOCC3)nc(N3CCOCC3)n2)cc1Cl`, the Potency was 1.99 µM (active).
For `CCc1ccc(N(CC)c2ncnc3nc[nH]c23)cc1`, the Potency was 4.99 µM (active).
In the case of `Clc1ccc2nc(-c3ccccc3)nc(C(Cl)Cl)c2c1`, the Potency was 3.53 µM (active).
On to `CC12CCC(C(=O)N3CCN(c4ncccn4)CC3)(c3nc4ccccc4nc31)C2(C)C` (stereo unspecified), for which the Potency was 7.91 µM (active).
Same read-out and setting: the same measure for `COc1ccccc1C(=O)Nc1ccc(C)c(S(=O)(=O)N2CCCCC2)c1`: 14.1 µM (active); for `Cc1ccc(N(Cc2ccc(C(=O)Nc3ccccc3C(=O)NCc3ccco3)cc2)S(C)(=O)=O)cc1C`: 6.28 µM (active).

Source of the values: PubChem BioAssay (NCATS).
